Unmarked numbers belong to inactive results.
Test system: Vero E6 infected with SARS-CoV-2
Assay: inhibition of SARS-CoV-2 cytopathic effect; higher = more antiviral protection, active = above 15
Conditions: 48 h

Structure (SMILES)	inhibition of SARS-CoV-2 cytopathic effect (1 nM) [%]	inhibition of SARS-CoV-2 cytopathic effect (8.33 nM) [%]	inhibition of SARS-CoV-2 cytopathic effect (100 nM) [%]	inhibition of SARS-CoV-2 cytopathic effect (833.33 nM) [%]	inhibition of SARS-CoV-2 cytopathic effect (10000 nM)
COc1ccc(C(=O)Nc2c(Cl)cncc2Cl)cc1OC1CCCC1 [piclamilast]	-1.88	-0.22	0.16	-2.24	-0.91%
O=[N+]([O-])c1ccc(O)c([N+](=O)[O-])c1 [2,4-dinitrophenol]	2.74	2.11	5.04	2.61	2.69%
N#C[C@H](O[C@@H]1O[C@H](CO[C@@H]2O[C@H](CO)[C@@H](O)[C@H](O)[C@H]2O)[C@@H](O)[C@H](O)[C@H]1O)c1ccccc1 [amygdalin]	0.51	-1.9	0.79	-1.12	0.27%
COc1ccccc1N1CCN(CCCNc2cc(=O)n(C)c(=O)n2C)CC1 [urapidil]	0.14	-1.36	-0.45	2.04	-0.1%
CCc1c2c(nc3ccc(O)cc13)-c1cc3c(c(=O)n1C2)COC(=O)[C@]3(O)CC	1.57	0.05	-1.96	-6.66	-16.9%
CN(C)N(C)C(=O)[C@@]1(Cc2ccccc2)CCCN(C(=O)[C@@H](Cc2c[nH]c3ccccc23)NC(=O)C(C)(C)N)C1 [anamorelin]	-0.24	-1	9.14	-2.12	-0.05%
Cc1nnsc1C(=O)Nc1ccc(-n2nc(C(F)(F)F)cc2C(F)(F)F)cc1	-4.22	2.91	0.56	-0.23	-10.5%
O=C(O)C1=CCNCC1 [isoguvacine]	0.65	0.98	0.98	3.23	2.12%
CCOC(=O)C1=C(C)NC(=S)NC1c1cccc(O)c1 (stereo not given) [monastrol]	0.53	-0.07	1.51	0.94	-1.39%
c1ccc(-c2oc3ncnc(NC[C@@H]4CCCO4)c3c2-c2ccccc2)cc1	0.95	0.57	0	0.71	1.78%
O=CN1CCC(C(=O)NCCN2CCC(=C3c4ccccc4C=Cc4ccccc43)CC2)CC1	1.02	0.48	0.42	-2.21	1.23%
O=C1NC(=O)/C(=C/c2cccc(C(F)(F)F)c2)S1	0.25	2.25	1.98	-0.59	-1.22%
CN(C(=O)Cc1ccc(Cl)c(Cl)c1)[C@H](CN1CCCC1)c1ccccc1	4.62	6.47	6.09	-0.24	34.8% (active)
NC(=O)N1CCC(CC(=O)N2CCC([C@H]3c4ncc(Br)cc4CCc4cc(Cl)cc(Br)c43)CC2)CC1 [lonafarnib]	-0.44	0.33	1.55	11.2	12.3%
CCOc1cn(-c2ccc(F)cc2C)nc1C(=O)Nc1ccc(Oc2ccnc3cc(OC)c(OC)cc23)c(F)c1	-0.58	-1.4	-1.89	0.24	-1.4%
C1CCC(/N=C(\NC23CC4CC(CC(C4)C2)C3)N2CCOCC2)CC1	7.27	1.31	1.69	4.84	-3.64%
CCCOc1ccc(S(=O)(=O)N2CCN(CCO)CC2)cc1-c1nc2c(CCC)cn(CC)c2c(=O)[nH]1 [mirodenafil]	-1.57	0.66	-2.49	-3.18	-6.03%
CCOC(=O)NNc1nncc2ccccc12 [todralazine]	2.18	1.04	0.33	0.99	-0.55%
CC(=O)OCC1=C(C(=O)O)N2C(=O)[C@@H](NC(=O)Cc3cccs3)[C@H]2SC1 [cephalothin]	0.91	2.69	1.37	-0.06	1.33%
CCc1cc(O)c(Oc2ccc(C(N)=O)cc2F)cc1F	0.22	-0.22	0.21	-0.53	-0.97%
O=C1NCN(c2ccccc2)C12CCN(CCCC(c1ccc(F)cc1)c1ccc(F)cc1)CC2 [fluspirilene]	0.39	-2.06	-3.28	-5.63	10.3%
Nc1ccn([C@@H]2O[C@H](CO)[C@@H](O)[C@@H]2O)c(=O)n1 [cytarabine]	-0.13	2.91	2.21	-1	-2.58%
Oc1ccc2c3c1O[C@H]1c4c(c5ccccc5n4Cc4ccccc4)C[C@@]4(O)[C@@H](C2)N(CC2CC2)CC[C@]314 [N-benzylnaltrindole]	0.62	0.67	2.73	-0.06	34% (active)
CCCn1cnc2c1c(=O)n(CCCCC(C)=O)c(=O)n2C [propentofylline]	0.84	2.46	1.32	2.05	0.29%
Cn1c(NCCN(CCO)CCCc2ccc([N+](=O)[O-])cc2)cc(=O)n(C)c1=O [nifekalant]	-1.86	0	-1.76	-0.02	-1.25%
OCC(Br)(Br)Br [tribromoethanol]	3.45	0.33	2.81	4.01	1.49%

— the supplement of paper PMC13380429
